The campaign covered roughly 50,000 compounds. About 800 (1.6%) showed an effect of 50% or more. What follows is part of a selection rich in strong results, with near analogues and random picks from the rest.
What follows are compounds tested against Bcl-2-like protein 10 (Homo sapiens) (UniProt Q9HD36) (assay: TR3 peptide-Bcl-B binding displacers, biochemical primary FP assay, phenotype converters (AID 1240;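 further: 0% = Bcl-B with tracer peptide and DMSO and 100% = tracer peptide lacking Bcl-B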)). Conditions: GST-Bcl-B / FITC-TR3 peptide fluorescence polarization; stronger effect = higher value; compound at 3.75 mg/L.
Bcl-2-like protein 10 (Homo sapiens), sequence (Q9HD36 whole entry, looked up): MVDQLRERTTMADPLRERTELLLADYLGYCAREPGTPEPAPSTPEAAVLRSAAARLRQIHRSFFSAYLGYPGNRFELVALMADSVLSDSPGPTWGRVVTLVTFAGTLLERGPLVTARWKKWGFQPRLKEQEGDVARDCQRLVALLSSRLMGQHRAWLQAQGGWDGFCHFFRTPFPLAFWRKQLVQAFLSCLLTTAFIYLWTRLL

| SMILES | displacement |
| --- | --- |
| COc1cc2c(cc1NCc1cccc([N+](=O)[O-])c1)oc1ccccc12 | -6.6% |
| O=C(O)CCCN1C(=O)/C(=C\c2ccc(-c3ccc(Br)cc3)o2)SC1=S | -65.6% |
| O=C1NC(=S)NC(=O)C1=Cc1ccc(Oc2ccc([N+](=O)[O-])cn2)cc1 | 10.5% |
| CCOc1ccc(C(=O)Nc2cccc(C(C)=O)c2)cc1 | 9% |
| CC(C)c1nnc(NC(=O)Nc2ccc(Cl)c(Cl)c2)s1 | 98.2% |
| CCOc1cccc(C(=O)Nc2ccc(-c3nc4cc(Cl)ccc4o3)cc2)c1 | 81.3% |
| COc1cccc(/C=C(\C#N)c2nc(-c3ccc(Br)cc3)cs2)c1 | -7.3% |
| C=CCc1cccc2cc(C(=O)Nc3ccc(CC)cc3)c(=O)oc12 | 8.6% |
| CCN(CC)c1ccc(NC(=O)c2cncc(Br)c2)cc1 | 84.2% |
| Cc1onc(-c2ccccc2Cl)c1C(=O)NC12CC3CC(CC(C3)C1)C2 | 1% |
| CC1=C/C(=N/OS(=O)(=O)c2ccccc2)C=CC1=O | 28.6% |
| Cc1ccsc1/C=C(\C#N)c1nc(-c2cccc(Br)c2)cs1 | 95.2% |
| CC1=C(C(=O)OCC(F)(F)F)C(c2ccccc2)NC(=O)N1 (configuration not stated) | 7.2% |
| CCCCOc1ccc(C=C2C(=O)N(C)C(=O)N(C)C2=O)cc1 | 8.8% |
| CCOC(=O)COc1ccc2cc(-c3nc4ccccc4o3)c(=O)oc2c1 | 8.8% |
| C=CCN1C(=O)/C(=C\c2ccc(-c3ccc(F)c(Cl)c3)o2)SC1=S | 39.4% |
| O=C(COc1ccc(Cl)cc1)N/N=C/c1ccc(I)o1 | -6% |
| O=C(Nc1ccc(Nc2ccccc2)cc1)c1ccc(Cl)cc1Cl | -13.5% |
| Cc1ccc(OCC(=O)O/N=C(\N)Cc2ccc([N+](=O)[O-])cc2)c(C)c1 | 5.9% |
| COc1ccc(OC)c(NC(=O)CN(c2cc(Cl)cc(Cl)c2)S(C)(=O)=O)c1 | -2.6% |
| O=C(Nc1cccc(-c2nc3cc(Cl)ccc3o2)c1)c1ccc2c(c1)OCCO2 | 105% |
| COc1ccc(/C=C2\SC(=S)N(CCC(=O)Nc3ccccc3C)C2=O)cc1OC | 15.4% |

| SMILES | displacement |
| --- | --- |
| COc1ccc(-c2cc(C(F)(F)F)n3nc(C(=O)NCCCn4ccnc4)c(Cl)c3n2)cc1 | 105% |
| CCCCOc1ccccc1NC(=O)C(c1ccccc1)c1ccccc1 | -16.9% |
| CC(=O)C12CCCCC1CC1C3CC(C)[C@@]4(O)CC(O)CCC4(C)C3CCC12C (some centres not stated) | 0% |
| O=C(c1ccccc1)N1CCN(CCCc2ccccc2)CC1 | -9.4% |
| COc1ccc(S(=O)(=O)N(Cc2ccccc2)c2ccccc2C(=O)N2CCOCC2)cc1 | -1.1% |
| O=C(CSc1nc2ccccc2o1)NCc1ccco1 | -19.3% |
| Cc1ccc(-c2ccc(C=C3C(=O)NC(=O)NC3=O)o2)c(Br)c1 | -9.6% |
| Cc1ccc(/C=C(/C#N)c2nc3ccc(C)cc3[nH]2)cc1 | 4.5% |
| O=C(CCCN1C(=O)/C(=C\c2ccc(F)cc2)SC1=S)Nc1ccccc1O | -12.5% |
| O=Cc1cc(Br)ccc1OCc1c(F)cccc1Cl | 0.3% |
| COc1cc(OC)c(/C=C2/SC(NC(C)=O)=NC2=O)cc1Br | 138% |
| O=C(Nc1ccc([N+](=O)[O-])cn1)c1cc(-c2ccc(Cl)c(Cl)c2)nc2ccccc12 | 52.4% |
| O=C1CC(N(Cc2ccco2)C(=S)NCCc2ccccc2)C(=O)N1c1ccc(F)cc1 (configuration not stated) | 27.4% |
| CCOc1cc(/C=C2\C=C(c3ccc(OC)cc3)OC2=O)ccc1OC(C)=O | 92.4% |
| O=C(Oc1ccccc1C(=S)N1CCOCC1)c1cccc([N+](=O)[O-])c1 | 10.7% |
| O=C(NC1CCCCC1)c1ccc2nc3ccccc3nc2c1 | 81.5% |
| Cc1ccc([N+](=O)[O-])cc1NC(=O)CC1Sc2ccccc2NC1=O (configuration not stated) | 3.4% |
| CN1CCN(C(=O)CCN2C(=O)c3cccc4cccc(c34)C2=O)CC1 | 18.2% |
| O=C(COc1ccccc1[N+](=O)[O-])Nc1ccc2oc(-c3cccc4ccccc34)nc2c1 | 56.9% |
| CSc1ccccc1NC(=O)CC1Nc2cc(C)c(C)cc2NC1=O (configuration not stated) | -41.6% |
| COc1ccc2c(c1)C1C=CCC1C(c1ccc([N+](=O)[O-])cc1)N2 (configuration not stated) | -0.8% |
| COc1ccc(-c2csc(/C(C#N)=C\c3ccc(C)s3)n2)cc1 | 115% |

| SMILES | displacement |
| --- | --- |
| O=C(Nc1cccnc1)c1ccc(-c2ccccc2[N+](=O)[O-])o1 | 48.4% |
| COc1ccc(-n2nnnc2C(Cl)(Cl)c2nnnn2-c2ccc(OC)cc2)cc1 | 5.8% |
| COC(C(=O)NNC(=O)c1cccc(Cl)c1)c1ccccc1 (configuration not stated) | -5.9% |
| CCOC(=O)C(C(=O)OCC)=C1Sc2ccccc2N1C | 13.4% |
| CCOC(=O)C1=C(C)N=c2s/c(=C\c3cccc([N+](=O)[O-])c3)c(=O)n2C1c1ccc(C)cc1 (configuration not stated) | 16.1% |
| COC(=O)C1=C(C(=O)OC)SC(=C2C(=S)C(C)(C)N(C(=O)c3cccc(F)c3)c3ccc(OC)cc32)S1 | -7.9% |
| CC(=O)Nc1nonc1-c1nc2ccccc2n1Cc1ccc([N+](=O)[O-])cc1 | 8.1% |
| COc1ccc(-c2nc3cc(N)ccc3o2)cc1OC | 2.7% |
| O=C1ON=C(c2ccccc2)/C1=C/c1cccnc1 | -9.2% |
| COc1ccc(C2=C/C(=C/c3ccc(Cl)cc3)C(=O)O2)cc1OC | 105% |
| COc1cc(C(=O)NCc2cccc3ccccc23)cc(OC)c1OC | 9.9% |
| CCC1=NN2C(=N)/C(=C/c3ccc(-c4cccc(C(=O)O)c4)o3)C(=O)N=C2S1 | 1.4% |
| COc1ccc(Cl)cc1N(CC(=O)NCC(C)C)S(=O)(=O)c1ccc(C)c([N+](=O)[O-])c1 | 16.7% |
| O=C(O)c1cccc(NC2=C(Cl)C(=O)N(c3ccc(Cl)cc3)C2=O)c1 | 32% |
| Cc1ccc(S(=O)(=O)Nc2ccccc2C(O)C[N+](=O)[O-])cc1 (configuration not stated) | -4.2% |
| CCOC(=O)C1=C(O)/C(=C/c2cccnc2)SC1=Nc1ccc(C)cc1 | 14.8% |
| O=C(N/N=C/c1cccs1)C(=O)NC1CCCCC1 | 7.6% |
| O=C(N/N=C\c1ccc(Cl)c(Cl)c1)c1cnccn1 | -7.3% |
| CCn1cc(/C=C2\C(=O)NC(=O)N(c3ccccc3)C2=O)c2ccccc21 | 25.2% |
| Cn1c(=O)c(C2=NS(=O)(=O)c3ccccc3N2)c(O)c2ccccc21 | 2.1% |
| CCOc1ccc(N2C(=O)NC(=O)/C(=C/c3cc(Br)c(OCC)c(OC)c3)C2=O)cc1 | -6.7% |
| CCOP(=O)(OCC)C(OC(N)=O)c1ccc([N+](=O)[O-])cc1 (configuration not stated) | -9.1% |

| SMILES | displacement |
| --- | --- |
| Cc1cc(C=C2C(=O)NC(=S)NC2=O)c(-c2ccccc2)n1-c1ccccc1 | 162% |
| COC(=O)c1c(C)oc2ccc(OCc3c(F)cccc3Cl)cc12 | 91% |
| CCc1ccc(-n2c(C)cc(/C=C3/NC(=O)NC3=O)c2C)cc1 | -6.3% |
| COc1ccc(OCC(O)Cn2c(C)nc3ccccc32)cc1 (configuration not stated) | -22.4% |
| COCC(=O)Nc1ccc2ccccc2c1 | -2.7% |
| CCC1=NN2C(=N)/C(=C/c3ccc(-c4ccc(F)cc4)o3)C(=O)N=C2S1 | 69.2% |
| CC1(C)c2ccccc2N(CCO)C12C=Cc1cc(Br)ccc1O2 (configuration not stated) | 7.8% |
| COc1sc(SC)cc1/C=N/NC(=O)C(NC(=O)c1ccccc1)c1n[nH]c(=O)c2ccccc12 (configuration not stated) | -7.7% |
| O=C1C(=O)N(c2nncs2)C(c2ccc(Cl)cc2)/C1=C(\O)c1ccc(F)cc1 (configuration not stated) | 20.8% |
| Cc1cccc(OCCn2c(N)nc3ccccc32)c1 | -10.3% |
| COc1ccc(C=C2C(=O)N(C)C(=O)N(C)C2=O)cc1OC | 0.6% |
| O=c1oc2ccccc2cc1-c1nc(-c2ccc(Cl)c(Cl)c2)cs1 | 61.2% |
| COc1cc(C2/C(=C(\O)c3ccc(F)cc3)C(=O)C(=O)N2c2nncs2)ccc1O (configuration not stated) | 8.3% |
| COc1cccc(C2C(C(=O)Nc3ccccc3)=C(C)N=c3s/c(=C\c4ccncc4)c(=O)n32)c1 (configuration not stated) | 9.6% |
| Oc1ccccc1/C=N/Nc1nc2ccccc2s1 | 0.6% |
| CC(=O)NC1=NC(=O)/C(=C\c2cccc([N+](=O)[O-])c2)S1 | -42.2% |
| O=C(/C=C/c1ccc(-c2cc(Cl)ccc2Cl)o1)c1ccco1 | 126% |
| OCCNCCOc1cccc(Cl)c1Cl | 2.8% |
| Cc1cc(C)cc(N2C(=O)NC(=O)/C(=C\c3ccsc3)C2=O)c1 | -7.8% |
| Cc1n[nH]c(C)c1Sc1ccccc1N=Cc1cc(Cl)ccc1O | 0% |
| COc1ccc(C2=N/C(=C/c3ccc(F)cc3)C(=O)N2c2ccc(O)cc2)cc1 | 9% |
| O=C(c1cccc(F)c1)N1CCN(c2ccccc2)CC1 | -5.4% |

| SMILES | displacement |
| --- | --- |
| COc1cc(/C=C/C(=O)c2c(C)cc(C)[nH]c2=O)cc(OC)c1OC | 8.5% |
| COc1ccc(C(=O)Nc2cccc(S(N)(=O)=O)c2)cc1 | -5.8% |
| Cc1ccccc1OCC(=O)Nc1ccccc1CO | -7.8% |
| CCN(CC)c1ccc(NC(=O)c2ccc3ccccc3n2)cc1 | 1.3% |
| CCN1C(=O)c2cccc3c(NC(=O)c4ccc(Oc5ccccc5)cc4)ccc1c23 | -14.2% |
| CC1(C)CC(=O)C2=C(C1)Nc1ccccc1NC2c1cccc(Br)c1 (configuration not stated) | 2.4% |
| CC(C)(CN1CCOCC1)NS(=O)(=O)c1ccc(Cl)cc1 | 7.4% |
| COc1ccccc1-c1coc2cc(OC(=O)c3ccc(Cl)cc3Cl)ccc2c1=O | 63.9% |
| CCOP(=O)(OCC)/C(=C(\NC(=O)c1ccccc1)C(=O)Nc1ccccc1C(F)(F)F)c1ccccc1 | 12.2% |
| CCOc1cc(/C=C2\C(=O)NC(=O)N(c3cc(C)cc(C)c3)C2=O)cc(Cl)c1O | 11.4% |
| CN(C(=O)c1cccs1)c1ccccc1C(=O)O | -1.3% |
| COC(=O)C(C)Oc1cc2oc(=O)cc(-c3ccccc3)c2cc1Cl (configuration not stated) | 10.3% |
| COC(=O)CCN1C(=O)/C(=C/c2ccc(OCc3ccc(Cl)cc3)c(OC)c2)SC1=S | 24.7% |
| Cc1ccc(S(=O)(=O)NN2C(=O)/C(=C/c3ccc(F)cc3)SC2=S)cc1 | 2% |
| O=C(Oc1ccc(Br)cc1C(=S)N1CCOCC1)c1ccc([N+](=O)[O-])cc1 | 7.3% |
| O=C(Cn1cc(/C=C2/C(=O)NC(=O)N(c3cccc(Cl)c3)C2=O)c2ccccc21)Nc1ccccc1 | 94.7% |
| CCOC(=O)c1c(NC(=O)COc2cc(Cl)ccc2Cl)sc(C)c1C | -8% |
| Cc1nc(-c2ccccc2)sc1C(=O)Nc1cccc2ccccc12 | 13.1% |
| COc1ccc(NC(=O)CSCCc2ccccn2)c([N+](=O)[O-])c1 | 10.5% |
